Compounds with a hit are over-represented: about 2.9% of the library has one in this group of screens.
FXN GAA850 act: activators of GAA850 frataxin (FXN) promoter. HEK293 lucGAA850 FXN promoter luciferase reporter, 24 h; percent of 10 µM SAHA response. activation, % at 6 µM. 360,000 tested, 0.56% active. AID 540364;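 active means activation above the average of all compounds screened plus 3 SD, cutoff fixed separately per campaign, cut at about 7.5% in these data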
SMARCA2 activ: activators of SMARCA2 function. MG213 cells, MMTV-luciferase reporter, dexamethasone, overnight. 370,000 tested, 1% active. activation, % at 9.1 µM; in the data active means activation above about 7.8%
proKLK7 act: activates the human kallikrein-7 zymogen; activation, % at 7 µM; 370,000 tested, 0.9% active; purified proKLK7, EDANS-DABCYL substrate fluorescence; 100% is mature enzyme control, 0% vehicle; P49862;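 active means activation above the mean of all tested compounds plus 3 SD, computed per campaign excluding outliers beyond control limits, cut at about 13% in these data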
Target sequence (P49862 whole entry, looked up): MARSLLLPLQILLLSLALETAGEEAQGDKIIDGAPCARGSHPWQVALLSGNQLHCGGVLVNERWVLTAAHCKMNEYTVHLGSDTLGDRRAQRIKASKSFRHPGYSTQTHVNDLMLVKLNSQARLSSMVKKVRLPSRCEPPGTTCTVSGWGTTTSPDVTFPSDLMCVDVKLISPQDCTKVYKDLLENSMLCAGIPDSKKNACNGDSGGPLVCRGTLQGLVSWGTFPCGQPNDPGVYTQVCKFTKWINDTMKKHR
FAS-TE inh: blocks the thioesterase domain of human fatty acid synthase. P49327. recombinant FAS-TE, OMFH fluorogenic substrate, fluorescence endpoint. inhibition, % at 15 µM. 360,000 tested, 0.67% active. AID 602261;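 active means compounds whose normalised, plate-corrected inhibition of enzyme fluorescence in the single-dose primary screen is 50% or more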
proKLK7 act conf: proKLK7 activation, confirmation. shares compounds with proKLK7 act. purified proKLK7, EDANS-DABCYL substrate fluorescence; scaled: vehicle 0, mature enzyme 100. activation, % at 7 µM. 3,200 tested, 68% active;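 active means activation, as change over the incubation, above the mean of all tested compounds plus 3 SD, cut at about 13% in these data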
EDANS interfere: optically interferes with EDANS-DABCYL signal, flagging KLK7 hits; activation, % at 7 µM; EDANS-DABCYL substrate fluorescence interference, no enzyme, 4 h; solvent 0%, active enzyme control 100%; shares compounds with proKLK7 act; 3,200 tested, 80% active;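 active means activation above the all-compound mean plus 3 SD, ignoring values outside control-based bounds, cut at about 4.8% in these data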;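 further: value is the 4 h activation minus the activation read at time zero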
EDANS interf: EDANS fluorescence interference in dose response, no enzyme. AID 720493. EDANS-DABCYL peptide fluorescence interference. EC50, µM. shares compounds with proKLK7 act. 250 tested, 20% active;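 active means compounds that raise the fluorescence signal in this interference counterscreen, with EC50 at or below 10 µM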;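 further: intact quenched peptide substrate alone read at 355 nm excitation and 520 nm emission; signal is fluorescence gain from T0 to T4 after four hours at room temperature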
Large screens that a line does not name were inactive (follow-up assays come after a bar, where shown).

Oc1ccc(C=Nc2ccccc2-c2nc3ccccc3[nH]2)c(O)c1	proKLK7 act 37.8 | proKLK7 act conf inactive | EDANS interfere inactive
COCCNC(=O)/C(C#N)=C1\N=C(NC(=O)c2cccs2)c2ccccc21	none
CC1CCCCN1Cc1c(O)ccc2c(=O)c(-c3ccc(Br)cc3)coc12 (centres undefined)	none
CNS(=O)(=O)c1cccc(C(=O)OCC(=O)NC(C)CCc2ccccc2)c1 (centres undefined)	none
CC1(C)CC(=O)c2cc(OCC(=O)N3CCOCC3)ccc2O1	proKLK7 act 44.3 | proKLK7 act conf 71.5 | EDANS interfere 80.7
Cc1cccc(N2CCN(C(C(=O)NCc3ccccc3)c3ccc(C(F)(F)F)cc3)CC2)c1C (centres undefined)	none (no result: FXN GAA850 act, FAS-TE inh)
O=C(CCCCn1c(=O)c2ccccc2n(Cc2ccc(Cl)cc2)c1=O)NCc1ccco1	none
COC(=O)C1=NN(c2cccc(C)c2)C2C(=O)N(c3ccccc3OC)C(=O)C12 (centres undefined)	proKLK7 act 15 | proKLK7 act conf inactive | EDANS interfere inactive
CC1Nc2ccccc2C(=O)N1NS(=O)(=O)c1ccccc1 (centres undefined)	proKLK7 act 21 | proKLK7 act conf inactive | EDANS interfere 4.5
CCO[C@@H]1OC(C(=O)O)=C[C@H](c2csc3ccccc23)[C@H]1CCCO	none
CCc1cc2c(COC(=O)c3cc(S(=O)(=O)N4CCOCC4)ccc3F)cc(=O)oc2cc1O	proKLK7 act 113 | proKLK7 act conf 446 | EDANS interfere 456
CCOC(=O)c1oc2cc(O)ccc2c(=O)c1-c1csc(C)n1	none
CN(C(=O)CSc1ncc(C(F)(F)F)cc1Cl)c1c(N)n(Cc2ccccc2)c(=O)[nH]c1=O	none
COc1cc2sc(-c3ccc(S(C)(=O)=O)cc3)c(C(=O)NCCCCO)c2cc1OC	proKLK7 act 31 | proKLK7 act conf 22 | EDANS interfere 32
Cn1ncc(Cl)c1C(=O)Nc1ccc(Cl)cn1	none
Cc1cc(Cl)ccc1C(=O)C1CCCN(C(=O)c2n[nH]c3c2CCCC3)C1 (centres undefined)	none
FC(F)(F)c1cc(-c2ccccc2)nc(NCc2cccnc2)n1	none
Cc1nn(-c2ccccc2)c(C)c1/C=N/NC(=O)c1[nH][nH]c(=O)c1C	none (no result: FXN GAA850 act, FAS-TE inh)
COC(=O)c1cnc(Nc2nc(C(N)Cc3ccccc3)cs2)nc1C(F)(F)F (centres undefined)	none
CCCc1cc(=O)oc2c3c(cc(OCC(=O)NCCN4CCOCC4)c12)OC(C)(C)CC3	proKLK7 act 32 | proKLK7 act conf inactive | EDANS interfere inactive
C=CCC(=O)N1CCCC(CCC(=O)NCc2ccccc2F)C1 (centres undefined)	none
Cc1nc(C(=O)NNC(=O)Nc2ccccc2)cs1	proKLK7 act 15.5 | proKLK7 act conf inactive | EDANS interfere inactive
COc1ccc(N2CCN(c3nc4c(c(=O)[nH]c(=O)n4C)n3Cc3cccc(C)c3)CC2)cc1	none
O=C(O)CCc1nn2c3ccccc3n(CCN3CCCCC3)c2nc1=O	proKLK7 act 46.2 | proKLK7 act conf inactive | EDANS interfere 11.0
O=C(O)c1cc(-c2cccs2)nc2cc3c(cc12)OCCO3	proKLK7 act 30 | proKLK7 act conf 42 | EDANS interfere 50
CC1CN(S(=O)(=O)c2cccc(C(=O)OCc3cc(=O)oc4cc(O)ccc34)c2)CC(C)O1 (centres undefined)	proKLK7 act 375 | proKLK7 act conf 540 | EDANS interfere 528
O=c1c(-c2ccc(Cl)cc2)coc2c(CN3CCOCC3)c(O)ccc12	proKLK7 act 19 | proKLK7 act conf 21 | EDANS interfere 23
CC(=C1SC(=S)NC1=O)c1ccccc1	none
COc1cc(NC(=O)c2cc(-c3ccccc3)on2)cc(OC)c1OC	none
CCCCNC(=O)c1cc2c(=O)n3cccc(C)c3nc2n(CCN2CCOCC2)c1=N	proKLK7 act 16.1 | proKLK7 act conf inactive | EDANS interfere 10.2
O=C1c2ccccc2NC(c2ccc(O)cc2)N1Cc1ccco1 (centres undefined)	proKLK7 act 24 | proKLK7 act conf inactive | EDANS interfere 7.1
COc1ccc(C#Cc2ccc3c(c2)O[C@H](CN(C)C(C)=O)[C@H](C)CN([C@@H](C)CO)S3(=O)=O)cc1	none
O=[N+]([O-])c1ccc(/C=N/N2CCN(c3ccncc3S(=O)(=O)N3CCCCC3)CC2)cc1	none
CC(NC(=O)C(=O)c1cn(CC(=O)N2CCCC2)c2ccccc12)c1ccccc1 (centres undefined)	none
O=C(CCCn1c(SCc2ccccc2F)nc2ccccc2c1=O)NCC1CCCO1 (centres undefined)	none
O=C(NC1CCCCC1)c1cc2ccccc2cc1O	none
Cc1nn2cc(-c3ccc(-c4ccccc4)cc3)nc2s1	none
CC(C)(C)CC(=O)Nc1cc(S(=O)(=O)N2CCCCCC2)ccc1Cl	none
Cc1nn(Cc2ccc([N+](=O)[O-])cc2)c(=O)n1-c1ccc(Cl)cc1	none
CC[C@@]1(C(=O)OC)N[C@H](CN(C)C(=O)c2ccccc2)[C@@H]2C(=O)N(Cc3ccccc3)C(=O)[C@@H]21	none
Cc1cc2nc(-c3ccc[nH]c3=O)[nH]c2cc1C	proKLK7 act 68 | proKLK7 act conf 64 | EDANS interfere 71
COc1ccc(OC)c2sc(NC(=O)C3=COCCO3)nc12	proKLK7 act 56.1 | proKLK7 act conf inactive | EDANS interfere inactive
COCCN1C(=O)c2ccc(C(=O)O)cc2C1=O	none
CCN(C1CCS(=O)(=O)C1)S(=O)(=O)c1cccs1 (centres undefined)	none
COc1ccccc1Oc1c(C)oc2c(CN3CCN(CCO)CC3)c(O)ccc2c1=O	proKLK7 act 116 (no result: FXN GAA850 act, FAS-TE inh) | proKLK7 act conf 66 | EDANS interfere 70
COc1ccc(NC(=O)c2cc(-c3ccco3)on2)cc1OC	proKLK7 act 55 | proKLK7 act conf 20 | EDANS interfere 4.8 | EDANS interf inactive
COc1ccc(N/N=C(\C#N)C(=N)N2CCOCC2)cc1	none
COc1ccc(/C=C/C(=O)c2cccc(-n3cnnn3)c2)cc1O	none
CN1CCN(c2nc(-c3ccccc3)cc(C(F)(F)F)n2)CC1	none
Nc1cccc(-c2nc3ccc(N)cc3s2)c1	proKLK7 act 82.4 | proKLK7 act conf 57.1 | EDANS interfere 75.1
O=C(Nc1ccc(F)cc1)Nc1sccc1-c1nc2ccccc2s1	proKLK7 act 32 | proKLK7 act conf inactive | EDANS interfere inactive
O=C1c2ccccc2NC(c2ccccc2F)N1NS(=O)(=O)c1ccccc1 (centres undefined)	proKLK7 act 19 | proKLK7 act conf inactive | EDANS interfere 6.8
COCc1c(C(=O)N/N=C(/C)c2cccs2)nnn1-c1nonc1N	none
